{"source": "PubChem BioAssay (NCATS)", "note": "Where “and” joins values, the source holds several entries; their conditions need not be identical. Equal entries are not always repeated. Results filed as inconclusive are left out. More than one record can exist for a structure, and the calls need not agree. Calls of active or inactive are those of the source. Calls follow the shape of the dose curve; as a rule, active = well fitted cell-killing curve with a large enough effect; inconclusive = small, poorly fitted or top-dose-only effect, or effect the other way; inactive = no such curve, though single readings can be large or run the other way. Potency is read from the fitted curve at half-maximal effect."}
{"assay": "Viability qHTS for spleen associated tyrosine kinase inhibitor (SYKi) naive MV4-11 cells (AID 1963823); also: nearly all actives have a fitted effect of over 40% in size", "details": "MV4-11 AML viability, CellTiter-Glo luminescence, 72 h; series mostly up to 45 µM; viability (% of control): at the top concentration", "excerpt": "Department of Medicine, Hematology/Oncology\nUniversity Hospital Frankfurt, Germany.\nTrials have shown promising clinical activity of the selective SYK inhibitor entospletinib in patients with high expressing HOXA9/MEIS1 acute leukemias. As the development of resistance mechanisms is a common problem in the use of targeted drugs, we performed a chemical library screen to identify drug sensitivities in SYK inhibitor resistant AML cells. […] Glucocorticoids are potent immunosuppressants which work in part by inhibiting the transcription of cytokine genes.\nDescribed herein is a viability screen to look for activity in the SYK inhibitor naive cell line against four NCATS compound libraries (MIPE 5.0, NPC, NPACT, and Kinase) totaling 11372 compounds. Active hits were reacquired for confirmation and further secondary assay testing.\nSEQUENCE No. (e.g., 1, 2, 3, etc.); […] (e.g., Cells, Incubation, Reagent, etc.); VALUE; DESCRIPTION.\n1; Media; 2uL; white, solid-bottom Corning assay plate.\n2; Compounds; 23nL; Echo acoustic dispenser.\n3; Cell; 5uL; 500 cells per well.\n4: Incubation; 72hr; 37 C, 5% CO2, 95% humidity.\n5; Reagent; 3uL; CellTiter-Glo reagent (Promega).\n6; Incubation; 10min; room temperature.\n7; Detection; Luminescence; ViewLux plate reader (PerkinElmer).\nNOTES (numbers refer to Sequence numbers above\n1. Quantitative high-throughput screening (qHTS) of small molecule compounds was conducted on naive SYKi MV4-11 cell line.\n2. Twenty-three nanoliter of small molecule compounds were added to each assay plates using the Echo acoustic dispenser (Beckman Coulter).\n3. Cells were seeded into the assay plates at a final density of 500 cells in 5uL of media per well using the Multi-drop Combi dispenser.\n4. Plates were covered with stainless steel gasketed lids and incubated for 72 hours at standard cell culture conditions.\n5. Viability was assessed by adding 3uL of CellTiter-Glo detection reagent (Promega).\n6. Plates were covered with gasket lids and incubated for 10 minutes at room temperature.\n7. Luminescence was measured on a ViewLux plate reader (PerkinElmer)."}
{"smiles": "CCCc1ncc(C[n+]2ccccc2C)c(N)n1", "viability (% of control)": "49.2% (inactive)"}
{"smiles": "C#C[C@]1(OC(C)=O)CC[C@H]2[C@@H]3CCC4=C/C(=N/O)CC[C@@H]4[C@H]3CC[C@@]21CC", "Potency": "26.6 µM (active)"}
{"smiles": "OC[C@@H](O)[C@H](O)[C@H](O)[C@@H](O)CO", "Potency": "5.96 µM (active)"}
{"smiles": "CCOC(=O)[C@H](CCc1ccccc1)N[C@@H](C)C(=O)N(CC(=O)O)C1Cc2ccccc2C1", "viability (% of control)": "55.9% (inactive)"}
{"smiles": "CCCCN=C(N)NC(=N)N", "viability (% of control)": "63.7% (inactive)"}
{"smiles": "COc1cc(C)c(C(=O)Oc2cc(C)c(C(=O)Oc3cc(C)c(C(=O)NC(C)C(=O)O)c(O)c3)c(O[C@@H]3O[C@H](CO)[C@@H](O)[C@H](O)[C@H]3OC(C)=O)c2)c(OC)c1", "note": "(stereo not given in full)", "viability (% of control)": "63.7% [at 17.3 µM] (inactive)"}
{"smiles": "O=C1NC(=O)[C@@H](c2cn3c4c(cccc24)CCC3)[C@@H]1c1c[nH]c2ccccc12", "Potency": "1.18 µM (active)"}
{"smiles": "Cc1c(NC(=O)c2cc(C(N)=O)nc3cc(F)ccc23)c(C(F)(F)F)nn1Cc1ccc(C#N)cc1", "Potency": "inactive and 14.8 µM (active)"}
{"smiles": "COc1cc2c(cc1-c1c(C)noc1C)ncc1[nH]c(=O)n([C@H](C)c3ccccn3)c12", "Potency": "0.206 µM (active)"}
{"smiles": "C/C=C1/[C@H](O[C@@H]2O[C@H](CO)[C@@H](O)[C@H](O)[C@H]2O)OC=C(C(=O)OC)[C@H]1CC(=O)O[C@@H]1O[C@H](CO)[C@@H](O)[C@H](O)[C@H]1O", "viability (% of control)": "96.3% [at 17.3 µM] (inactive)"}
{"smiles": "CC(C(=O)O)c1cccc(Oc2ccccc2)c1", "note": "(stereo not given)", "viability (% of control)": "67.6% (inactive)"}
{"smiles": "C=CC1(C)CC(O)C2(CCC3C(C)(C(=O)O)CCCC3(C)C2=O)C1", "note": "(stereo not given)", "viability (% of control)": "53.4% (inactive)"}
{"smiles": "CCCCCCCCCCCCCC(=O)N[C@H](CO)[C@H](O)c1ccc([N+](=O)[O-])cc1", "Potency": "26.3 µM (active)"}
{"smiles": "CC[C@]12C=CCN3CC[C@@]4(c5cc([C@@]6(C(=O)OC)CC7C[C@@H](C(C)(F)F)CN(Cc8c6[nH]c6ccccc86)C7)c(OC)cc5N(C)[C@H]4[C@@](O)(C(=O)OC)[C@@H]1OC(C)=O)[C@@H]32", "note": "(stereo not given in full)", "Potency": "0.0934 µM (active)"}
{"smiles": "COc1cc(/C=C/C(=O)O[C@H]2[C@H](O)[C@@H](CO)O[C@@]2(CO)O[C@H]2O[C@H](CO)[C@@H](O)[C@H](O)[C@H]2O)ccc1O", "viability (% of control)": "78.7% [at 17.3 µM] (inactive)"}
{"smiles": "COc1cc(O)cc(C)c1C(=O)O[C@@H]1[C@H](O)[C@@H](CO)O[C@H]1n1ccc(=O)[nH]c1=O", "Potency": "2.82 µM (active)"}
{"smiles": "Nc1n[nH]c(N)c1N=Nc1ccc(O)cc1", "Potency": "9.2 µM (active)"}
{"smiles": "O=C1COc2nccc(-c3ccccc3F)c2CN1Cc1cc(C(F)(F)F)cc(C(F)(F)F)c1", "Potency": "11.6 µM (active)"}
{"smiles": "CC1CCC2C(C)(C)C(O)CCC2(C)C12Cc1c(O)cc3c(c1O2)CN=C3N", "note": "(stereo not given)", "viability (% of control)": "71.2% (inactive)"}
{"smiles": "NC[C@H]1O[C@H](O[C@@H]2[C@@H](O)[C@@H](O[C@H]3O[C@H](CO)[C@@H](O)[C@H](N)[C@@H]3O)[C@H](N)C[C@@H]2N)[C@H](O)[C@@H](O)[C@H]1O", "Potency": "1.05 µM (active)"}
{"smiles": "CC1=CC(=O)c2ccccc2C1=O", "Potency": "7.42 µM (active)"}
{"smiles": "CC1(C)SC2C(NC(=O)[C@H](C(=O)O)c3ccsc3)C(=O)N2C1C(=O)O", "note": "(stereo not given in full)", "viability (% of control)": "94% (inactive)"}
{"smiles": "COc1c2c(c(C)c3c1C(=O)OC3)O[C@@]1(C)C[C@@H](O)[C@]34O[C@](OC)(CC[C@]3(C)[C@H]1C2)OC4(C)C", "viability (% of control)": "49.9% [at 17.3 µM] (inactive)"}
{"smiles": "CN1[C@@H]2CC[C@H]1CC(OC(=O)C(O)c1ccccc1)C2", "note": "(stereo not given in full)", "viability (% of control)": "101% (inactive)"}
{"smiles": "Nc1ccc(C(=O)OCC(O)CO)cc1", "note": "(stereo not given)", "viability (% of control)": "76.3% (inactive)"}
{"smiles": "CC[C@H](C)/C=C(C)/C=C/C1=CC2=C(Cl)C(=O)[C@](C)(O)[C@H](OC(C)=O)[C@H]2CO1", "Potency": "12.8 µM (active)"}
{"smiles": "O=c1c2ccccc2nc2n1CCC2O", "note": "(stereo not given)", "viability (% of control)": "82.6% [at 91.9 µM] (inactive)"}
{"smiles": "O=S(=O)(NCCNC/C=C/c1ccc(Br)cc1)c1cccc2cnccc12", "Potency": "5.17 µM (active) and 4.68 µM (active)"}
{"smiles": "COCC(=O)Nc1c(I)c(C(=O)NCC(O)CO)c(I)c(C(=O)N(C)CC(O)CO)c1I", "note": "(stereo not given)", "Potency": "0.0009 µM (active)"}
{"smiles": "Cc1[nH]cnc1CN1CCN(C(=O)N[C@@H](CC(C)C)C(=O)O)[C@@H](Cc2ccccc2)C1=O", "viability (% of control)": "65% (inactive)"}
{"smiles": "CC(=O)O[C@H]1C[C@@](O)(C(C)C)C2[C@@H](OC(=O)c3ccc(O)cc3)C[C@@]3(C)O[C@H]3C[C@]21C", "note": "(stereo not given in full)", "viability (% of control)": "46.7% [at 17.3 µM] (inactive)"}
{"smiles": "COC(=O)CCc1cc2ccoc2c(OC)c1O[C@@H]1O[C@H](CO)[C@@H](O)[C@H](O)[C@H]1O", "viability (% of control)": "75.8% [at 17.3 µM] (inactive)"}
{"smiles": "Cc1c(F)ccc(C(=O)Nc2cc([N+](=O)[O-])ccc2N2CCN(C)CC2)c1Cl", "Potency": "1.32 µM (active)"}
{"smiles": "CN(C)C1CCN(C(=O)c2ccc(NC(=O)Nc3ccc(-c4nc(N5CCOCC5)nc(N5CCOCC5)n4)cc3)cc2)CC1", "Potency": "0.0146 µM (active)"}
{"smiles": "CC(=O)C1CCC2C3CCC4=CC(=O)CCC4(C)C3CCC12C", "note": "(stereo not given)", "Potency": "16.6 µM (active)"}
{"smiles": "CC1(C)S[C@@H]2[C@H](NC(=O)Cc3ccccc3)C(=O)N2[C@H]1C(=O)O", "note": "(tested in a mixture with another compound)", "viability (% of control)": "77.7% (inactive)"}
{"smiles": "Cc1nn(Cc2ccccc2Cl)c(C)c1CN(C)CC(O)COc1ccc(Cl)cc1", "note": "(stereo not given)", "Potency": "14.8 µM (active)"}
{"smiles": "CC(C)c1cnn2c(NCc3ccccc3)cc(NCCCCCCN)nc12", "Potency": "16.6 µM (active)"}
{"smiles": "COc1cc(C(=O)NC2CCN(C)CC2)ccc1Nc1ncc2c(n1)N(C1CCCC1)CC(F)(F)C(=O)N2C", "Potency": "0.0231 µM (active)"}
{"smiles": "CC(C)[C@H]1C(=O)N[C@@H](CCCN=C(N)N)C(=O)NCC(=O)N[C@@H](CC(=O)O)C(=O)N[C@H](Cc2ccccc2)C(=O)N1C", "viability (% of control)": "102% [at 17.3 µM] (inactive)"}
